Assay outcomes deposited in PubChem BioAssay by National Center for Advancing Translational Sciences (NCATS).
RORgamma inh – qHTS for inhibitors of ROR gamma transcriptional activity; Potency, µM (doses to about 53.6 µM), without a hit: at the top dose activity change, negative = inhibition, hits mostly inhibitors; 5.4% of 310,000 active; AID 2551, 2010; Drosophila S2 Gal4-RORgamma UAS-luciferase reporter, 20 h; also: potency is read from the fitted curve at half-maximal effect; % is scaled to controls: 0 for no effect and ±100 for the full control effect; nearly all actives have a fitted effect of over 60% in size
Target sequence (P51450 whole entry, looked up, the tested form may be a part): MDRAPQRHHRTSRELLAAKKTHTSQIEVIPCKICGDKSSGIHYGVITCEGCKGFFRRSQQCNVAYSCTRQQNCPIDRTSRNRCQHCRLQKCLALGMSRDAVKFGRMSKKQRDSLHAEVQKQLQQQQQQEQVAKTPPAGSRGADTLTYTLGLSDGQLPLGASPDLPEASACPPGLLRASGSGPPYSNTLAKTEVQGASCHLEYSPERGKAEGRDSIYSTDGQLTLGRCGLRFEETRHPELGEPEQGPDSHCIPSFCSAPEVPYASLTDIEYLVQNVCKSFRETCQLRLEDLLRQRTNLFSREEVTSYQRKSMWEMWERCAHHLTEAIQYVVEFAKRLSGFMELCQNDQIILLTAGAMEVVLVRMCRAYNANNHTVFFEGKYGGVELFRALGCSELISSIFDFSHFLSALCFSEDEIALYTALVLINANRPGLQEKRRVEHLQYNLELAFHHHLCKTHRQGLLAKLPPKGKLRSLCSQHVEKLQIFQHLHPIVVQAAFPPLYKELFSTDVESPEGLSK
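In this cell-based reporter format, copper sulfate (700 uM final) drives Gal4–ROR gamma fusion expression from a metallothionein promoter in Drosophila Schneider cells; compounds preincubated 1 hr, reporter read after 20 hr at ambient temperature.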
SW480 rerep – A quantitative high throughput screen for small molecules that induce DNA re-replication in SW480 colon adenocarcinoma cells; SW480 DNA re-replication, Hoechst DNA content imaging, 48 h; Potency, µM (top dose mostly 46.1 µM), for inactives: at the highest dose re-replication activation, most hits filed as activators; 1.8% of 340,000 active; also: potency is read from the fitted curve at half-maximal effect; % of control where 0% means no effect; nearly all actives have a fitted effect of over 55% in size
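Cells (250 per well) received 23 nL compound or DMSO by pin tool and were kept 48 hr at 37 C, 5% CO2. Nuclei were then stained with Hoechst for 40 min and scanned for DNA content.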
VP16 counter – VP16 counterscreen qHTS for inhibitors of ROR gamma transcriptional activity | 3.5% of 310,000 active | AID 2546, 2010 | Drosophila S2 Gal4-VP16 UAS-luciferase, luminescence, 20 h | Potency, µM (top dose mostly 53.6 µM), for the others: at the highest dose activity, negative = inhibition, actives largely listed as inhibitors;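 also: Gal4-VP16 expression switched on by copper sulfate through the metallothionein promoter; potency is read from the fitted curve at half-maximal effect; % is scaled to controls: 0 for no effect and ±100 for the full control effect; nearly all actives have a fitted effect of over 50% in size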
IL1B secr inh – qHTS for Inhibitors of Inflammasome Signaling: IL-1-beta AlphaLISA Primary Screen. THP-1 LPS/ATP IL-1B secretion, AlphaLISA, 16 h; active compounds read low. activity change, % at 57.5 µM. 4.7% of 360,000 active. AID 743279, 2014; in the data active = activity change below about -50%; inconclusive = mostly about -30% to -49%; also: % is scaled to controls: 0 for no effect and ±100 for the full control effect
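Secreted IL-1B measured by AlphaLISA bead assay after 16 h compound exposure of THP-1 cells; compounds (final up to 57.5 uM) added 1 h before LPS (250 ng/mL) and ATP (1.25 mM) stimulation; lower signal means less secretion.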
MCF10A rereplic – A quantitative high throughput screen for small molecules that induce DNA re-replication in MCF 10a normal breast cells; Potency, µM (titrated, usually from 46.1 µM), without a hit: at the top dose activity, positive = re-replication, hits mostly activators; AID 624296, 2012; MCF 10A DNA re-replication, Hoechst nuclear intensity, 48 h; 2.9% of 350,000 active; also: potency is read from the fitted curve at half-maximal effect; % of control where 0% means no effect; nearly all actives have a fitted effect of over 50% in size
An asterisk follows results filed as active; ? = inconclusive; . = no result given; [ ] = another dose, or the depositor's remark. Hits are enriched below; roughly 11% of the tested compounds scored in any of these assays. Unless noted, calls follow the shape of the dose curve; as a rule, active = well fitted curve in the direction sought with a large enough effect; inconclusive = small, poorly fitted or top-dose-only effect, or another doubt; inactive = no such curve, though single readings can be large; an effect the other way counts as inactive or inconclusive.

SMILES | RORgamma inh | SW480 rerep | VP16 counter | IL1B secr inh | MCF10A rereplic
CC(=O)Nc1sc(N/N=C/c2ccc(O)cc2)nc1-c1ccc(C)cc1 | -28% | 8% | 3% | -3 | ?
Cc1ccccc1NC(=O)c1onc2c1CCCC2 | -33% | -5%[9.22 µM] | -4% | 9 | 3%
COC(=O)c1ccc2nc(NC(=O)C(C)C)sc2c1 | ? | 1% | -27% | -15 | -11%
CC(=O)Nc1ccc(OC(=O)c2ccccc2OC(C)=O)cc1 | 37% | 2% | ? | . | 5%
COc1ccccc1CC(=O)Nc1nc(-c2ccc(F)c(F)c2)cs1 | ? | ? | 4% | ? | 175%
COc1ccc2c(c1)[nH]c1c(=O)n(/N=C/c3ccc(OC)c(CN4CCCC4)c3)cnc12 | 18% | 0% | -10% | ? | 1%
N#CC(c1ccc(Cl)cc1)c1nc2ccccc2nc1C(F)(F)F (configuration not stated) | ? | 65% | 10µM* | 21 | ?
CC1CCCCN1CCCOC(=O)c1ccccc1 (configuration not stated) | 28% | 4% | 10% | . | ?
CCCOc1ccc2[nH]c(C(=O)N/N=C/c3cc(OC)c(OC)c(OC)c3)cc2c1 | ? | 4% | -16% | 0 | ?
Cc1[nH]ccc2cc3nc4ccccc4c3cc12 | . | . | . | -58* | .
Cc1nc2nc(C)n(CCN3CCOCC3)c(=O)c2c(-c2cccc([N+](=O)[O-])c2)c1C(=O)CCCCCCCCCCN1CCC(c2ccccc2)(c2ccccc2)CC1 | . | 1% | . | -99* | ?
CC1(C(=O)NS(=O)(=O)c2ccccc2Cl)CCN1C(=O)c1ccccc1 (configuration not stated) | . | . | . | -17 | .
O=C(Nc1nc(-c2cccs2)cs1)c1ccc(S(=O)(=O)N2CCCC2)cc1 | 34% | ? | 3% | -72* | 13%
COc1cc(OC)c(-n2cc(-c3ccc(OC)c(OC)c3)[nH]c2=S)cc1Cl | 7.9µM* | -3% | 16µM* | ? | -2%
Cc1ccc(S(=O)(=O)N2C(c3ccccc3)CC(=O)C3CN(S(=O)(=O)c4ccc(Cl)cc4)C(c4ccccc4)CC32)cc1 (configuration not stated) | . | . | . | -22 | .
COC(=O)Cn1c(=NC(=O)C2COc3ccccc3O2)sc2cc(S(N)(=O)=O)ccc21 (configuration not stated) | -4% | 1% | -7% | -52* | -5%
COc1cccc(NC2=C(NCCO)C(=O)c3ccccc3C2=O)c1 | -34% | ? | 1% | -74* | 4%
CC(C)(C)OC(=O)N(CCc1ccccc1)Cc1ccccc1OCc1ccc(NC(=O)C2CCC2)cc1 | . | ? | . | -10 | 6.5µM*
O=C(Nc1ccc(Cl)c(Cl)c1)N1N=CCC1c1ccccc1 (configuration not stated) | 32% | 2% | -14% | -64* | 2%
O=C(NCCCOc1cccc(CN2CCCCC2)c1)c1ccc(Cl)c(Cl)c1 | 1% | 29µM* | -8% | ? | ?
CCOC(=O)c1sc(NC(=O)CSc2nc(C)cc(-c3ccccc3)n2)c(C#N)c1C | -18% | 1% | -5% | 21 | 9%
O=c1c(Br)ccc(Br)cc1Br | . | ? | . | -100* | ?
COc1ccc2cc3cc(C(=O)Nc4ccccc4N4CCN(C)CC4)oc3nc2c1 | 2% | ? | -29% | -96* | ?
